Sampled rows, rich in hits. Any-hit rate of the full collection: about 19%.
DT40 TDP1 CPT: DT40-hTDP1 cell growth loss with CPT; chicken DT40 Tdp1-/-;hTDP1 cells + 20 nM CPT, ATP luminescence, 48 h; Potency, µM (titrated, usually from 46.2 µM), for the others: at the top dose activity change, negative = growth inhibition, hits mostly inhibitors; 12% of 420,000 active; note: potency is the fitted concentration of half-maximal effect; % is set by controls: 0 for no effect and ±100 for the full control effect; nearly all actives have a fitted effect of over 55% in size
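Chicken DT40 Tdp1-/- cells stably complemented with human TDP1 were seeded at 400 cells/well in medium containing 20 nM camptothecin, exposed to pin-transferred compounds, and grown at 37 °C for at least 48 hr. Viability was read as ATP luminescence.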
SW480 rerep: induces DNA re-replication in SW480 colon adenocarcinoma cells | SW480 DNA re-replication, Hoechst DNA content imaging, 48 h | Potency, µM (top dose mostly 46.1 µM), for inactives: top-dose re-replication activation, actives largely listed as activators | 1.8% of 340,000 active; note: potency is the fitted concentration of half-maximal effect; % of control where 0% means no effect; nearly all actives have a fitted effect of over 55% in size
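Readout is total intensity of Hoechst-stained nuclei, excited at 405 nm and collected at 500-530 nm. Compound treatment lasted 48 hr at 37 C in 5% CO2 before staining.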
DT40 TDP1 no CPT: qHTS for Inhibitors of human tyrosyl-DNA phosphodiesterase 1 (TDP1): qHTS in cells in absence of CPT. AID 686978, 2013. Potency, µM (doses to about 46.2 µM), for the others: at the highest dose activity change, negative = growth inhibition, usual class: inhibitors. DT40 Tdp1-/- hTDP1 cells, no CPT, ATP luminescence, 48 h. 15% of 420,000 active; note: potency is the fitted concentration of half-maximal effect; % is set by controls: 0 for no effect and ±100 for the full control effect; nearly all actives have a fitted effect of over 55% in size
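Chicken DT40 Tdp1-/- cells complemented with human TDP1, screened without camptothecin (DMSO vehicle only), 400 cells/well. Compounds pin-transferred, cells incubated at 37 °C for at least 48 hr. Growth read as ATP-dependent luminescence (CellTiter-Glo, 30 min at RT).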
IL1B secr inh: inhibitors of inflammasome signaling (IL-1 beta secretion); 4.7% of 360,000 active; activity change, % at 57.5 µM; THP-1 LPS/ATP IL-1B secretion, AlphaLISA, 16 h; hits give low values; in the data active = activity change below about -50%; inconclusive = mostly about -30% to -49%; note: % is set by controls: 0 for no effect and ±100 for the full control effect
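THP-1 cells pretreated 1 hr with compounds (up to 57.5 uM final), then stimulated with LPS (250 ng/mL final) plus ATP (1.25 mM final); secreted IL-1B measured by AlphaLISA after 16 hr, decreased signal indicating inhibition.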
BCR signal inh: chronic active BCR signaling inhibition | Potency, µM (doses to about 46.1 µM), without a hit: at the top dose activity change, negative = inhibition, most hits filed as inhibitors | ABC-DLBCL IkBa-CBG/CBR reporter, luminescence ratio, 4 h | 0.05% of 340,000 active; active = well fitted inhibition curve with a large enough effect in the signal ratio, with a control signal flat, not every such curve was filed as active; inconclusive = small, poorly fitted or top-dose-only effect, or effect the other way, or a change in a side signal; the % refers to the signal ratio;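 note: potency is the fitted concentration of half-maximal effect; plate controls were basal doxycycline-induced cells for no effect and cells given 10 µM MG132 for full effect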
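TMD8 human ABC-DLBCL cells with doxycycline-inducible IκBα–green luciferase fusion and unfused red luciferase, in 0.5% FBS medium; compounds up to 46 uM, 4 h at 37C. Green/red luminescence ratio, filter-overlap corrected, fitted to concentration-response curves.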
MCF10A rereplic: DNA re-replication induction in MCF 10a cells | MCF 10A DNA re-replication, Hoechst nuclear intensity, 48 h | 2.9% of 350,000 active | Potency, µM (doses to about 46.1 µM), without a hit: at the highest dose activity, positive = re-replication, most hits filed as activators; note: potency is the fitted concentration of half-maximal effect; % of control where 0% means no effect; nearly all actives have a fitted effect of over 50% in size
* = called active by the depositor; u = inconclusive; x = no result shown; ! = not active in a repeat; [ ] = another dose, or the depositor's remark. Unless noted, calls come from the whole dose curve; as a rule, active = well fitted curve in the direction sought with a large enough effect; inconclusive = small, poorly fitted or top-dose-only effect, or another doubt; inactive = no such curve, though single readings can be large; an effect the other way counts as inactive or inconclusive.

SMILES	DT40 TDP1 CPT	SW480 rerep	DT40 TDP1 no CPT	IL1B secr inh	BCR signal inh	MCF10A rereplic
COC(=O)[C@@]12C[C@@H](CC(=O)N3CCN(C(=O)c4ccco4)CC3)C(=O)N(Cc3cccc4ccccc34)C1=CCC(C)(C)C2	u	x	18.4µM*	u	x	x
COc1ccc(C(=O)NCc2cccnc2)cc1OC	8.4%	-5.7%	-1.2%	-12.5	0.4%	0.9%
Cc1nnc(N2CCN(c3ccccc3)CC2)c2c1nnn2Cc1ccc(F)cc1	16.4µM*	x	u	x	x	x
CC(=O)N(CCc1ccccc1)Cc1cc2ccc(C)c(C)c2[nH]c1=O	-19.6%	0.7%	-19.0%	-10.7	-17.4%	-3.9%
Cn1cc(/C=C2\SC(=O)N(c3ccc(O)cc3)C2=O)c2ccccc21	u	-1.4%	16.4µM*	u	u	u
Cc1ccc(Nc2nc(-c3sc(NC(=O)c4ccco4)nc3C)cs2)cc1	u	-8.4%	13µM*	34.2	u	-18.2%
Cc1ccccc1Nc1nc(N)[nH]c(=O)c1N=O	u	x	u	54.1	x	x
COc1ccc(NC(=O)c2cc(-c3ccccc3)nc3c2cnn3C(C)C)cc1	u	u	u	-70.0*	-2.6%	u
CCOC(=O)C1(C)CCCN(C(=O)c2cccs2)C1 (centres undefined)	-11.8%	x	9.3%	45.1	x	x
CC1CSC(N(C(=O)c2ccc(S(C)(=O)=O)cc2)c2ccc(Cl)cc2)=N1 (centres undefined)	u	3.3%	u	17.7	-1.7%	110.4%
CC[C@H](C)C(C(=O)N1CCN(C(=O)OC(C)(C)C)CC1)n1cc(C(CC(C)C)NC(=O)OC(C)(C)C)nn1 (some centres undefined)	23.1µM*	0.3%	u	-4.4	-18.9%	1.4%
COc1cc(NC(=O)CCS(=O)(=O)c2ccc(Br)cc2)cc(OC)c1	-24.6%	x	u	x	-3.3%	x
O=C(NCc1cccc(Cl)c1)c1ccc(-n2cncn2)c2ccoc12	16.4µM*	x	u	-27.9	x	x
CN(C)C(CNc1ccc(C(N)=O)cc1[N+](=O)[O-])c1ccccc1 (centres undefined)	-7.3%	-4.4%	-21.6%	24.1	u	3.7%
CCCN(CCC)CCCNC(=O)c1nn(C)c2c1CS(=O)(=O)c1ccccc1-2	8.1%	x	-3.0%	x	x	x
Cc1cccc(C)c1NC(=O)CN1CCCC1	2.8%	-18.1%	5.2%	27.3	x	-16.5%
COc1cccc(N2CCN(Cc3nc4scc(-c5ccccc5)c4c(=O)[nH]3)CC2)c1	5.17µM*	u	5.17µM*	33.0	-8.3%	10.3µM*
CCOC(=O)[C@]12CCC=C1N(Cc1ccccc1)C(=O)[C@H](CC(=O)NCCC(C)C)C2	20.6µM*	x	u	0.0	x	x
COC(=O)[C@@]12C[C@@H](CC(=O)N3CCCCC3)C(=O)N(Cc3cccc4ccccc34)C1=CCC(C)(C)C2	u	x	u	-11.5	x	x
Cc1ccc2c(c1)c1c3n2CCN(C(=O)CCl)C3CCC1 (centres undefined)	4.61µM*	u	3.26µM*	-98.6*	u	u
Nc1nc2[nH]c(=O)[nH]c2c(=O)[nH]1	-10.5%	x	6.7%	x	x	x
COc1ccc(-c2nc3cnc(N4CCNCC4)nc3n(-c3ccc(OC)cc3)c2=O)cc1	18.4µM*	x	u	x	x	x
C[C@@]12C(=O)Nc3ccc(F)cc3C(=O)N1[C@H]1c3cc(Br)ccc3OC[C@@H]1[C@@H]2c1ccccc1	u	u	23.1µM*	-8.0	u	u
O=[N+]([O-])c1c(C(Cl)Cl)nn(-c2ccccc2)c1N1CCOCC1	u	u	-27.2%	-80.6*	-16.6%	-0.8%
Cc1nc(CC(=O)N/N=C/c2ccc(OCC(=O)O)cc2)cs1	-16.7%	14.1%	44.6%	-4.2	-4.6%	1.5%
SMILES	DT40 TDP1 CPT	SW480 rerep	DT40 TDP1 no CPT	IL1B secr inh	BCR signal inh	MCF10A rereplic
Cc1ccc(NC(=O)Nc2nnc(SCC(=O)N(C(C)C)C(C)C)s2)cc1	18.4µM*	x	16.4µM*	x	-0.2%	x
CCc1nc(SCC(=O)NC2CCCC2)c2c(=O)n(C)c(=O)n(C)c2n1	2.8%	-0.5%	-9.3%	6.3	-0.2%	1.0%
CCCCN(C(=O)CSCC(=O)Nc1ccc(C)cc1)c1c(N)n(CCCC)c(=O)[nH]c1=O	u	1.2%	u	17.5	9.0%	-0.7%
CCc1ccc(-c2cc(C)no2)cc1S(=O)(=O)N1CCN(c2ccccc2F)CC1	u	10.5%	-10.3%	6.7	-6.1%	6.9%
CS(=O)(=O)N1CCc2cc(C(=O)N3CCN(c4cccc(Cl)c4)CC3)ccc21	16.4µM*	-0.3%	18.4µM*!	-7.7	-0.7%	4.1%
CCOC(=O)[C@]12CCCC=C1N(Cc1cccc3ccccc13)C(=O)[C@H](CC(=O)N1CCOCC1)C2	u	x	-29.6%	10.2	x	x
O=C(CN1Cc2ccccc2OC(c2ccccc2)C1)NCc1cccnc1 (centres undefined)	-0.8%[9.04 µM]	x	u	x	x	x
Cc1cc(NC(=O)COC(=O)c2ccc(S(=O)(=O)N3CCCC3)cc2)no1	10.4%	-25.9%	19.9%	3.9	0.6%	15.6%
Cc1ccc(C(=O)NCCn2c(N)c(C#N)c3nc4ccccc4nc32)cc1	-7.3%	20.6µM*	-15.9%	-1.2	u	u
